Here are results for 99 compounds from PubChem BioAssay AID684 (PCMD, 2007).

What is called inhibition is the relative decrease from the control value, in per cent.

Molecules are shown by their SMILES. In all, about 62,000 compounds went through this assay and about 95 (0.2%) were called active. The sample as a whole holds a higher share of actives than the screen did. Values without a mark were called inactive. Cut-off read from the data, not from the text of the source: active = inhibition above about 20% (passing the limit was not always enough); inactive = the rest.

Chain of Coagulation factor XII (Homo sapiens) (P00748 20-372 limits assumed): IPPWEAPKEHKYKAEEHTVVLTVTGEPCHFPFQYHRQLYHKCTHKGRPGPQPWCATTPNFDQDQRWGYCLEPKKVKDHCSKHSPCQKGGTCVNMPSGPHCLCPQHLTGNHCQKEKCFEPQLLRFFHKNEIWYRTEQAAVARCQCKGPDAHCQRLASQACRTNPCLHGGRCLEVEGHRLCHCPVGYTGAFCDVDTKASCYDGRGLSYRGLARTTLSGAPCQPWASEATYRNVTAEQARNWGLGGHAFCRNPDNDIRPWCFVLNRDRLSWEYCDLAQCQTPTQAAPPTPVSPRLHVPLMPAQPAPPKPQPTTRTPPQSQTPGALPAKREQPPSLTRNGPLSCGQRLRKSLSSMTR
Chain of Coagulation factor XII (Homo sapiens) (P00748 373-615 limits assumed): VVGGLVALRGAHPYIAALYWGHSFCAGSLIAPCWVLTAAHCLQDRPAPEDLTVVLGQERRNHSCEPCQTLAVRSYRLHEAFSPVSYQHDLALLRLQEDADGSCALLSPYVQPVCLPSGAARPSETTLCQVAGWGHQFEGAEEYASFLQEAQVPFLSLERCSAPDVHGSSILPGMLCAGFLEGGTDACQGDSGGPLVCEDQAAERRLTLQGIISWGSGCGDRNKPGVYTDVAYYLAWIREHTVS

The assay concerns the target Coagulation factor XII (Homo sapiens) (UniProt P00748). Kind of assay: human factor XIIa inhibitors, primary screen, biochemical, pooled compound mixtures, fluorogenic substrate (AID 684).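 Note: 0% = enzyme without compound and 100% = no enzyme blank.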 The settings on record: purified FXIIa, at 5 µM, hits give high values.
For `c1csc(CN2CCN(Cc3cccs3)C2c2cccs2)c1`, the inhibition was -13.3%. Consider `Cc1cccc(C(=O)Nc2ccc(CC(=O)O)cc2)c1`, for which the inhibition was 3.19%. In the case of `CCOC(=O)N1CCN(C(=O)Cc2ccc(-n3c(=S)[nH]c4ccccc4c3=O)cc2)CC1` it was 7.08%.

In the case of `CCCC(C)n1[nH]c(=O)c2c(C)cc(C)nc21` (centres undefined), the inhibition was 3.26%. In the case of `CCOC(=O)C1CCN(C(=O)CC2C(=O)N(Cc3ccccc3)C(C)c3nc4ccccc4n32)CC1` (centres undefined) it was 4.71%; in that of `C=CCn1c(CSc2nc3ccccc3s2)nnc1SCC(=O)NCc1ccco1`, -0.43%. With `COCC(C)N=CC1=C(O)CC(C)(C)CC1=O` (centres undefined) the figure was 3.32%; with `CC1CCCC(NC(=O)CSc2nccn2C)C1C` (centres undefined), 4.17%; with `CCC(C)Sc1nc2c(c(=O)[nH]c(=O)n2C)n1CC(O)COc1cccc2ccccc12` (centres undefined), -0.685%. Take `COc1cccc(-c2nnc(N(C)C(=O)c3ccno3)s2)c1`: the inhibition is 7.52%. For `Cc1csc(NC(=O)CN2CCCCCC2)n1`, the inhibition was 7.17%.

Take `COc1ccc(NC(=O)CN(C)S(=O)(=O)c2ccccc2)cc1OC`: the inhibition was 19.2%. With `Cc1noc(C)c1C(=O)NC(C)c1ccc2c(c1)OCO2` (centres undefined) the figure was 4.17%. In the case of `O=C(NCc1cccnc1)c1cn(-c2ccccc2)nc1-c1cccs1` it was 5.99%.

Turning to `Cc1c(NC(=O)c2coc(=O)c(Br)c2)c(=O)n(-c2ccccc2)n1C`, the inhibition was -0.015%. With `CC1=C(C(N)=O)C(c2ccc3c(c2)OCO3)n2nc(-c3cccc(C)c3)nc2N1` (centres undefined) the figure was 6.61%.

As to `COc1ccc(S(=O)(=O)N2CCCC(C(=O)Nc3ccc(NC(=O)c4ccccn4)cc3)C2)cc1` (centres undefined), the inhibition is 9.91%.

In the case of `CCOC(=O)c1cc2occc2n1CC(=O)N1CCN(C(=O)c2ccco2)CC1`, the inhibition is 9.63%.

Regarding `CCn1c(SCC(=O)c2ccc(Cl)s2)nnc1-c1cccs1`, the inhibition was 7.99%. With `N#CCCN1CCN(S(=O)(=O)c2ccc(S(=O)(=O)NC3CCCCC3)cc2)CC1` the figure was 4.97%; with `COc1ccc(-n2ncc3c(N4CCCc5ccccc54)ncnc32)cc1`, -15%. With `Cc1ccc(Cn2ccc(NC(=O)C3C4CCC(C4)C3C(=O)O)n2)cc1` (centres undefined), the inhibition was -2.65%. With `CC(C)CCNc1nc(N2CCCC2)c2c(c1C#N)CCN(C)C2` the figure was -51.8%. In the case of `CC(C)c1ccc(N2CC(C(=O)Nc3nccs3)CC2=O)cc1` (centres undefined) it was 3.69%.

On to `Cc1ccc(C(c2sc3nc(C)nn3c2O)N2CCN(c3ccc(F)cc3)CC2)cc1` (centres undefined), for which the inhibition was 3.33%. For the compound `Cc1ccc(-n2ncc3c2ncn2nc(-c4ccco4)nc32)c(C)c1`, the inhibition is 0.945%. With `O=C1CCC(=O)N1CCOP1(=O)COc2ccccc2OC1` the figure was 2.03%.

Turning to `COc1ccc(OC)c2[nH]c(=O)c(CCNC(=O)C(C)(C)C)cc12`, the inhibition is -10.9%.

On to `CSc1ccc(NC(=O)N2CC(C)OC(C)C2)cc1` (centres undefined), for which the inhibition was 7.45%.

Consider `Cc1ccc(Nc2cc(=O)n(C3CCCCC3)c(=O)[nH]2)cc1C`, for which the inhibition was 5.68%. `O=c1[nH][nH]c(=O)c2cc(N3CCCC3)ccc12`: the inhibition is 10.2%. In the case of `COC(=O)C(C)N(C#N)c1nc(C)nc(C)n1` (centres undefined) it was 9.14%; in that of `CC(NC(=O)c1ccc(Cl)cc1)C(=O)N1CCCCC1` (centres undefined), 6.69%; in that of `CC(=O)Nc1ccc(S(=O)(=O)Nc2nc3n(n2)C(c2ccccc2)CC(=O)N3)cc1` (centres undefined), -18.2%.

As to `CC(=O)NCC(=O)N(C)C(C(=O)Nc1ccc2c(c1)OCCO2)c1ccccc1` (centres undefined), the inhibition was 16.7%. In the case of `CC1CCC(NC(=O)c2ccc(N3CCCC3=O)cc2)CC1` (centres undefined) it was -12.2%.

As to `CC(Sc1sc(=S)sc1SC(C)C(=O)O)C(=O)O` (centres undefined), the inhibition was 0.39%. In the case of `CCOC(=O)CCC(=O)OCC(=O)NC(C)C1CC2CCC1C2` (centres undefined) it was 20.1%. Turning to `CCCS(=O)(=O)N1CCCC(C(=O)NCCN2CCCCC2C)C1` (centres undefined), the inhibition was 1.05%. With `O=C(CN1CCOCC1)Nc1cc(Cl)ccc1Cl` the figure was 17.8%; with `N#CC(C(=O)c1ccc(S(=O)(=O)N2CCCCCC2)cc1)c1nc2ccccc2[nH]1` (centres undefined), -9.55%.

`O=C(/C=N/O)Nc1ccccc1`: the inhibition is 1.18%.

With `O=C(Nc1cccc2cccnc12)c1cccc(N2C(=O)CCC2=O)c1`, the inhibition was 8.88%. With `O=C1Nc2ccccc2C12Nc1ccccc1S2` (centres undefined), the inhibition is -1.23%.

On to `CCC(Sc1nncn1C)C(=O)Nc1nnc(-c2ccc(Cl)cc2)s1` (centres undefined), for which the inhibition was 15.7%. With `Cc1ccc(S(=O)(=O)Nc2ccc3ncccc3c2)cc1` the figure was -13.2%; with `CCN1CCCC1CNC(=O)Cn1cnc2ccc(S(=O)(=O)N3CCC(C)CC3)cc2c1=O` (centres undefined), 9.9%. For the compound `COc1ccc(Cn2cccc(NC(=O)Nc3ccc(C#N)cc3)c2=O)cc1`, the inhibition was 10.3%.

For the compound `N#Cc1c(N)sc2c1CCN(C(=O)OCc1ccccc1)C2`, the inhibition was -18%.

Take `COc1cccc(N(CC(=O)Nc2cccc(N(C)S(C)(=O)=O)c2)S(C)(=O)=O)c1`: the inhibition is -3.08%. In the case of `CCOC(=O)c1ccc(N2C(=O)CC(Sc3nc(O)c(CC)c(=O)[nH]3)C2=O)cc1` (centres undefined) it was -16.1%. In the case of `Cn1c2c(c(=O)n(C)c1=O)CN(Cc1ccco1)CN2` it was -0.485%; in that of `Cc1nc2ccc(NC(=O)N3CCC(c4ccccc4)C3)cc2nc1C` (centres undefined), -16.9%. In the case of `CCOC(=O)Cc1csc(NC(=O)C(C)(C)C)n1` it was 3.6%. On to `CCOc1ccc(NC(=O)N(CCC(C)C)C(C)c2ccco2)cc1` (centres undefined), for which the inhibition is 29.7%. With `Cc1nn(-c2cc(Cl)ccc2N)c(=O)c2ccccc12`, the inhibition was 4.62%. With `COCc1cc(C)nc(Nc2cc(C)ccc2C)c1C#N` the figure was 1.73%; with `CCCC(NS(=O)(=O)c1ccc(OC)cc1)C(=O)O` (centres undefined), 10.4%. With `Cc1ccc(-c2nn(-c3ccccc3)cc2CN(Cc2ccccc2)C(=O)CCC(=O)O)o1` the figure was 1.27%. With `CCOc1ccc(CCNC(=O)C(CC)n2nc(C)n3c(cc4sccc43)c2=O)cc1OCC` (centres undefined) the figure was 8.5%. Regarding `COc1cccc(NC(=O)CN(C)S(=O)(=O)c2ccc(C)cc2)c1`, the inhibition was 23% (active). On to `CCOC(=O)N1CCN(S(=O)(=O)c2cc(Br)cc3c2N(C(=O)C2CC2)CC3)CC1`, for which the inhibition was 2.7%. With `CCN(CC)P(=O)(C(NC(=O)OC)C(F)(F)C(F)(F)C(F)(F)C(F)F)N(CC)CC` (centres undefined) the figure was 0.97%; with `CCN1CCN(c2c(Cl)cccc2NC(=O)c2ccc(Br)o2)CC1`, 10.2%; with `CCc1nnc(NS(=O)(=O)c2ccc(NS(=O)(=O)c3ccccc3)cc2)s1`, -2.69%. With `Cc1ccc2cccc(O)c2[n+]1[O-]` the figure was 6.81%. With `O=C(COc1ccccc1)N1CCc2ccccc2C1` the figure was 9.32%; with `CC/C(=N\O)C(C)(C)/[N+]([O-])=C/c1ccc(Br)cc1`, 8.49%; with `CC(=O)Oc1ccc2c(C)c(CC(C)O)c(=O)oc2c1` (centres undefined), 9.88%.

In the case of `CC1(C)C2CCC1(C)C(OC(=O)CCn1ccnc1)C2` (centres undefined), the inhibition was 3.17%.

Consider `CCS(=O)(=O)n1nc(-c2ccccc2)nc1SCc1ccccc1`, for which the inhibition was 6.08%.

As to `Cc1ccc(S(=O)(=O)C2(S(=O)(=O)c3ccc(C)cc3)CCCC2)cc1`, the inhibition is 5.75%. In the case of `O=C1CN(C(=O)COC(=O)C2CC(=O)N(Cc3ccco3)C2)c2ccccc2N1` (centres undefined) it was -15.4%; in that of `COc1cccc(Nc2nnc(SCC(=O)N3CC(C)OC(C)C3)s2)c1` (centres undefined), -0.74%. As for `O=C1C(=O)N(CCN2CCOCC2)C(c2ccccn2)/C1=C(/O)c1ccc(Cl)cc1` (centres undefined), the inhibition is 5.72%. With `COC(=O)CSc1nc(C2CC2)nc2ccccc12` the figure was -5.91%. With `O=C(NCc1cccnc1)c1ccc(CS(=O)(=O)c2ccc(Br)cc2)o1` the figure was -21.3%.

As to `COc1ccc(S(=O)(=O)N2CCN(c3ncnc4c(-c5ccccc5)nsc34)CC2)cc1`, the inhibition was 4.31%. With `C/C(=C\C(=O)c1ccccc1)Nc1cccc(O)c1` the figure was 2.12%. In the case of `C=CCNC(=O)CSc1nc2sc(C)c(C)c2c(=O)[nH]1` it was 7.21%; in that of `COc1ccc(N2CCN(CCNC(=O)c3nnc(Cc4c(F)cccc4Cl)o3)CC2)cc1`, 10.3%; in that of `O=C1CC(Cc2ccccc2)C(=O)N1c1ccc(Cl)cn1` (centres undefined), -17.9%. With `CCO/C([O-])=N/c1c[n+](N2CCOCC2)no1`, the inhibition was 3.21%. With `CCOC(=O)c1sc(NC(=S)n2cc(C)cn2)c(C(=O)OCC)c1C` the figure was 7.4%; with `Cc1cc(C)c(C#N)c(SCS(=O)c2ccc(C(C)(C)C)cc2)n1` (centres undefined), 4.64%; with `CCCn1c(SCC(N)=O)nnc1C(C)C`, -14.3%. With `O=C(CN1CCN(S(=O)(=O)/C=C/c2ccccc2)CC1)NC(=O)NCc1ccco1`, the inhibition was -1.11%. In the case of `COc1ccccc1C(=O)C(O)c1ccccc1OC` (centres undefined) it was 5.88%; in that of `O=C(Nc1c(Cl)cccc1Cl)C1CCC1`, -1.33%; in that of `Cn1c(=NC(=O)C2CC2)sc2cc(F)cc(F)c21`, 6.96%. Regarding `CCCCOC(=O)Nc1nccs1`, the inhibition is 0.87%. For `CC(C)C[C@H](NC(=O)NCCc1ccc(Cl)cc1)C(=O)O`, the inhibition is 5.46%. Turning to `COc1ccccc1NC(=O)c1ccc(C)s1`, the inhibition was -2.31%. `Cc1ccc(-n2ncc3c(=O)[nH]cnc32)c(C)c1`: the inhibition was 20.5% (active). With `CCN1C(=O)/C(=C\N2CCN(c3ccccc3)CC2)SC1=S` the figure was 4.83%; with `N#Cc1ccc(OCCN2C(=O)NC3(CCSC3)C2=O)cc1` (centres undefined), 18.5%; with `O=C(c1cc(-c2ccccc2O)on1)N1CCCC1`, -13.8%. Turning to `CN(C)CCOC(=O)C(c1ccccc1)C1(O)CCCC1` (centres undefined), the inhibition was 2.14%. In the case of `O=C(CCCn1c(=O)[nH]c2cc(Cl)ccc2c1=O)NCCN1CCN(c2ccccc2)CC1` it was 6.45%.
